Compound activity (PubChem BioAssay)
VACV Venus inh: inhibitors of vaccinia virus (Venus reporter); 330,000 tested, 0.46% active; AID 720580; Potency, µM (top dose mostly 36.5 µM), for inactives: top-dose activity change, negative = inhibition, most hits filed as inhibitors; Vaccinia virus Venus reporter expression, fluorescence; calls by dose curve; tested in A549 cells; also: potency is read from the fitted curve at half-maximal effect; nearly all actives have a fitted effect of over 30% in size
LASV entry inh: inhibitors of Lassa virus binding or cell entry; Lassa virus pseudotype entry inhibition, cell reporter; Potency, µM (top dose mostly 37.9 µM), for inactives: top-dose activity change, negative = inhibition, hits mostly inhibitors; 300,000 tested, 1.2% active; AID 540256; calls by dose curve; tested in HEK293 cells; also: potency is read from the fitted curve at half-maximal effect; nearly all actives have a fitted effect of over 50% in size
Marburg entry inh: inhibitors of Marburg virus binding or cell entry. 300,000 tested, 1.8% active. Potency, µM (doses to about 37.8 µM), without a hit: at the top dose activity change, negative = inhibition, hits mostly inhibitors. Marburg virus pseudotyped entry inhibition, cell reporter; calls by dose curve; tested in HEK293 cells; also: potency is read from the fitted curve at half-maximal effect
HCMV antiviral: human cytomegalovirus inhibition; activity change, negative = inhibition, % at 57.5 µM; 410,000 tested, 4.5% active; HFF cells, HCMV-luciferase reporter, 72 h; stronger effect = lower value; AID 1259415; in the data active = activity change below about -60%; inconclusive = no clear call, values can overlap the other calls; inactive = above about -39%
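Luciferase read-out from HCMV-luciferase-infected HFFs (MOI 1 PFU/cell) 72 h post infection at 37C; compounds added after 16 h cell attachment; activity normalized between buffer-only basal and Salinomycin (10uM) inhibitor controls.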
HCV inhibitor: inhibitors of hepatitis C virus infection. Huh7.5.1 HCVcc-Cre infection, luciferase reporter, 44 h. Potency, µM (highest dose often 41.8 µM), inactives show top-dose activity change, negative = inhibition, hits mostly inhibitors. AID 651820. 340,000 tested, 3.4% active; active = well fitted inhibition curve with a large enough effect; inconclusive = small, poorly fitted or top-dose-only effect, or another doubt; inactive = no such curve, though single readings can be large or run the other way; also: potency is read from the fitted curve at half-maximal effect
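A cell-based infection assay in which seeded cells (1,000 per well) receive test compound after 4 h, are inoculated with HCVcc-Cre at approximately 0.5 moi, and are incubated 44 h before luminescence detection.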
Vaccinia mCherry: inhibitors of vaccinia virus infection (mCherry reporter signal); Potency, µM (series often up to 36.5 µM), for inactives: top-dose activity change, negative = inhibition, most hits filed as inhibitors; 310,000 tested, 0.63% active; Vaccinia virus mCherry reporter infection, fluorescence; AID 720579; calls by dose curve; tested in A549 cells; also: potency is read from the fitted curve at half-maximal effect; nearly all actives have a fitted effect of over 35% in size
* = called active by the depositor; i = inactive; u = inconclusive; x = no result given; [ ] = dose if it differs, or a comment. Compounds with a hit are over-represented: about 7.8% of the library has one in this group of screens. % is scaled to controls: 0 for no effect and ±100 for the full control effect.

SMILES	VACV Venus inh	LASV entry inh	Marburg entry inh	HCMV antiviral	HCV inhibitor	Vaccinia mCherry
Nc1ncnc2oc(-c3ccco3)c(-c3ccco3)c12	-19.5%	-14.0%	u	-39.3	11.2µM*	-23.3%
O=C(Oc1ccc(C(=S)N2CCOCC2)cc1)c1ccc(Br)cc1	-12.8%	-14.7%	8.3%	-60.4*	-10.2%	-21.7%
CCOC(=O)c1c(C)n(S(=O)(=O)c2ccc(C)cc2)c2ccc(NS(=O)(=O)c3ccc(C)cc3)cc12	-18.8%	6.31µM*	-30.0%[46.1 µM]	22.7	x	-27.1%
CCOC(=O)Nc1ccc2c(c1)N(C(=O)CCN(C)C)c1ccccc1S2	x	-3.9%	u	-25.0	12.6µM*	x
Cc1nc2ccn(Cc3ccco3)c(=O)c2cc1C(=O)NCc1ccccc1	-6.6%	u	x	u	x	-5.3%
Cc1ccc(CN2C(=O)C(CC(C)C)Nc3ncnc(N4CCN(c5ccccn5)CC4)c32)cc1 (stereo not drawn)	u	x	x	-2.6	u	28.2µM*
COc1cccc(C(C(=O)NC(C)(C)C)N(CC(C)C)C(=O)CCC(=O)Nc2cc(C)on2)c1OC (stereo not drawn)	5.3%	-18.6%[46.1 µM]	u	19.9	-10.1%	-5.9%
CSc1nc2sc3c(c2c(=O)n1C)CCC3	x	x	x	-12.9	u	x
CC(C)(C)OC(=O)/C=C/[C@H]1Cc2ccccc2N1	x	x	x	19.4	x	x
O=C(Nc1ccccc1)N(Cc1c[nH]c2ccccc12)C1CCCCCC1	-23.0%	-4.9%[46.1 µM]	4.5%[46.1 µM]	30.8	x	u
Cc1ccc(Nc2c(-c3ccccn3)nc3ccc(C)cn23)cc1	x	x	x	0.0	u	x
Cc1cc(C)c(C(=O)CSc2nc3ccccc3c(=O)[nH]2)cc1C	-6.1%	18.0%	4.9%	46.1	11.3%	i
COCCCNC(=O)C1CCCN(S(=O)(=O)c2ccc3c(c2)oc(=O)n3C)C1 (stereo not drawn)	-3.1%	18.0%[46.1 µM]	2.3%[46.1 µM]	-4.4	x	14.0%
CCOc1ccc(C2c3[nH]c4ccccc4c3CCN2C(=O)CSc2ccccc2)cc1 (stereo not drawn)	-10.4%	6.31µM*	x	-5.1	x	-8.9%
Cc1cc(N/N=C(/CCC(=O)O)C(=O)O)nc2ccccc12	-4.0%	-12.1%	1.2%[46.1 µM]	-7.6	11.4%	-7.3%
Cc1ccccc1CNc1ncnc2c1ncn2[C@@H]1O[C@@H](CO)[C@H](O)[C@@H]1O	x	x	17.7%	x	x	x
CCCCOC(=O)c1ccc(NC(=S)NC(=O)c2c(Br)c(C)nn2C)cc1	0.4%	4.0%	u	-64.2*	u	i
Cc1cc(C(=O)CCl)c(C)n1-c1cccc([N+](=O)[O-])c1	-3.1%	u	10µM*	-95.4*	u	i
CCOc1cc(N2CCOCC2)c(OCC)cc1NC(=O)Cc1ccccc1	-17.7%	-17.6%[46.1 µM]	16.6%[46.1 µM]	-20.0	1.1%	-14.1%
COc1ccc(NC(=O)CN(C)S(=O)(=O)c2ccc3nc(C)sc3c2)cc1Cl	-11.4%	-2.3%[46.1 µM]	-1.9%[46.1 µM]	-68.6*	x	-16.6%
COc1ccc(N2CCN(C(=O)C3CCCN(S(=O)(=O)c4ccc(C)cc4)C3)CC2)cc1 (stereo not drawn)	2.8%	x	-27.5%[46.1 µM]	u	2.51µM*	-6.2%
Cc1c(C(=O)Nc2ccc(F)c(Cl)c2)oc2ccc(S(=O)(=O)N(C)C3CCCCC3)cc12	-15.4%	12.1%[46.1 µM]	x	12.2	x	-18.3%
COc1ccc(NC(=S)NC2CC3CCCC(C2)N3C2CC2)cc1 (stereo not drawn)	x	-2.8%	u	u	u	x
COc1ccc(Cn2ccc3nc(C)c(C(=O)NCc4ccc(F)cc4)cc3c2=O)cc1	-23.3%	u	x	-77.4*	x	-11.2%
O=C(NCCc1csc(-c2cccc(F)c2)n1)C(=O)Nc1cc(F)ccc1F	11.9%	9.6%[46.1 µM]	x	4.5	x	-0.5%
SMILES	VACV Venus inh	LASV entry inh	Marburg entry inh	HCMV antiviral	HCV inhibitor	Vaccinia mCherry
O=[N+]([O-])c1ccc(Nc2c3ccccc3nc3ccccc23)cc1	u	-26.2%	u	-90.1*	-9.0%	u
CC(=O)c1c(C(C)=O)c(C)n(Cc2ccc(Cl)cc2)c1C	-19.8%	-21.2%	u	-70.7*	u	u
O=C(CCCn1c(=O)c2ccccc2n(CC(=O)Nc2cccc(C(F)(F)F)c2)c1=O)NCc1ccc2c(c1)OCO2	-13.9%	1.6%[46.1 µM]	-10.2%[46.1 µM]	7.1	x	-13.7%
COc1ccccc1-c1nnc(C2CCN(C(=O)c3cccc(Cl)c3)CC2)o1	-8.0%	-19.2%[46.1 µM]	-23.1%[46.1 µM]	-92.1*	x	-3.7%
O=C(NCc1ccc(F)cc1)c1ccc(N2CCc3ccccc32)c([N+](=O)[O-])c1	-16.2%	18.4µM*	u	u	u	-4.8%
COc1ccccc1NC(=O)C1=C(C)Nc2nc(SCc3ccccc3C)nn2C1CC(C)C (stereo not drawn)	u	6.4%[46.1 µM]	1.9%[46.1 µM]	6.4	x	u
COc1ccc(CCNC(=O)CCCCn2c(=O)c3ccccc3n(CC(=O)Nc3c(C)cccc3C)c2=O)cc1OC	-1.7%	3.5%[46.1 µM]	-1.5%[46.1 µM]	-109.3*	x	-6.2%
Cc1ccc2nc(N(CCN(C)C)C(=O)c3cc(Cl)sc3Cl)sc2c1	-12.9%	u	7.7%	-12.9	-10.9%	u
Cc1cn2c(=O)cc(COc3cccc(NC(=O)c4ccc(C(C)(C)C)cc4)c3)nc2s1	-8.6%[7.34 µM]	6.6%[46.1 µM]	u	-19.7	x	i[7.34 µM]
COCCN=c1scc(-c2cc(OC)c(OC)c(OC)c2)n1/N=C/c1c(C)[nH]c2ccccc12	u	u	11.2µM*	44.5	8.91µM*	u
Cc1cccc(N2CCN(C(=O)Cn3c(-c4cccs4)cc4ccccc43)CC2)c1C	-11.8%	-12.0%[46.1 µM]	x	-7.9	x	-6.4%
CSc1cccc(NC(=S)N2CCCN(Cc3ccc(F)cc3)C2)c1	-25.1%	u	6.31µM*	0.0	-14.5%	-8.4%
S=C(NCc1ccc(Cl)cc1)NC1CCN(Cc2ccccc2)CC1	u	u	6.31µM*	-89.2*	3.98µM*	-11.8%
C1CCC(NC2=NCCO2)CC1	u	x	x	-33.0	x	-28.7%
CCCC(=O)Nc1ccc(C(=O)N/N=C/c2ccc([N+](=O)[O-])o2)cc1	u	u	11.6µM*	-94.8*	u	u
COc1ccc(CN2CCC(n3cc(C(=O)N4CCCC4)nn3)CC2)c(OC)c1C	3.6%	x	x	x	x	-4.2%
COc1ccc(C(=O)Nc2cccnc2Cl)cc1OC	x	x	x	-87.4*	3.9%	x
Cc1cccc(C(=O)Nc2ccccc2NC(=O)c2cccc(C)c2)c1	-23.1%	9.8%[46.1 µM]	-5.2%[46.1 µM]	-61.5*	u	i
CCOc1ccc(NC(=O)c2cnn(-c3ccc(C)c(Cl)c3)c2C2CCNCC2)cc1	-15.7%	3.4%[46.1 µM]	x	-39.9	x	-3.5%
C/C(=N\NC(=O)CO/N=C(\C)c1cccs1)c1ccc(N)cc1	x	x	x	-31.4	-19.0%	x
COc1cc(=O)n2c(c1C(=O)NCc1nonc1C)CCN(Cc1c[nH]c3ccccc13)CC2	-8.7%	x	x	x	x	-7.5%
CCCC(O)(CCC)C(=O)NN(C(=O)OC)c1ccccc1	-11.1%	-0.7%	-16.7%	25.3	19.7%	-9.0%
O=C(C(Cl)Cl)N1c2ccccc2OCC1c1ccccc1 (stereo not drawn)	x	-0.9%	-21.3%	-61.5*	12.6µM*	x
Oc1ccc(C[C@H]2CNC(=S)N2CC2CCCN2C[C@H](Cc2ccc(O)cc2)N2C[C@H](Cc3ccccc3)N(CCc3ccccc3)C2=S)cc1 (stereo partly drawn)	u	x	x	-23.6	4.47µM*	u
CC(=O)OC[C@H]1O[C@@H](ON=C(C)CCN2CCCCc3nc(C)c(C)cc32)[C@H](OC(C)=O)[C@@H](OC(C)=O)[C@H]1OC(C)=O	x	x	1.0%[14.2 µM]	x	x	x
